# Screening data as filed in PubChem.
# Rows were chosen to be rich in hits. Some 7.9% of all compounds tested hit in one or more screens of this group.
# MCF10A rerep – A quantitative high throughput screen for small molecules that induce DNA re-replication in MCF 10a normal breast cells. MCF 10A DNA re-replication, Hoechst nuclear intensity, 48 h. Potency, µM (titrated, usually from 46.1 µM), without a hit: at the top dose activity, positive = re-replication, actives largely listed as activators. 350,000 tested, 2.9% active. AID 624296, 2012; further: % of control where 0% means no effect; nearly all actives have a fitted effect of over 50% in size
# HT1080 IDH1KD tx – qHTS for induction of synthetic lethality in tumor cells producing 2HG: qHTS for the HT-1080-IDH1KD cell line; 360,000 tested, 2% active; HT-1080 IDH1 knockdown viability, ATP luminescence, 48 h; AID 686971, 2013; Potency, µM (series often up to 46.1 µM), for the others: at the top dose activity, negative = toxicity, usual class: cytotoxic;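 further: 0% = DMSO wells and -100% = cell-free medium wells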
#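 Assay cells: HT-1080 with IDH1 knockdown, 750 per well, RPMI/5% FBS. Exposure: 48 h at 37 °C following 2 h pre-incubation. Read: CellTiter-Glo luminescence; fitted concentration-response, curve class assigned.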
# KB-V1 MDR tox – qHTS assay for MDR1-selective chemotherapeutics: Primary screen using the drug-selected MDR subline cells KB-V1; KB-V1 MDR cells viability, CellTiter-Glo, 72 h; Potency, µM (titrated, usually from 46.1 µM), usual class: cytotoxic; 400,000 tested, 3.4% active; further: on the % scale 0 is the no-effect control and ±100 the full control effect; nearly all actives have a fitted effect of over 60% in size
#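 KB-V1 cells (P-gp-expressing MDR subline of KB-3-1) in phenol-red-free DMEM with 10% FBS were exposed to library compounds over a concentration series for 72 h at 37 degrees C. Viability read by CellTiter-Glo luminescence; concentration-effect curves fitted after normalization.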
# SW480 rerep – A quantitative high throughput screen for small molecules that induce DNA re-replication in SW480 colon adenocarcinoma cells | Potency, µM (titrated, usually from 46.1 µM), for the others: top-dose re-replication activation, most hits filed as activators | SW480 DNA re-replication, Hoechst DNA content imaging, 48 h | 340,000 tested, 1.8% active | AID 624297, 2012; further: % of control where 0% means no effect; nearly all actives have a fitted effect of over 55% in size
#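 Cells (250 per well) received 23 nL compound or DMSO by pin tool and were kept 48 hr at 37 C, 5% CO2. Nuclei were then stained with Hoechst for 40 min and scanned for DNA content.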
# KB-3-1 tox – qHTS assay for MDR1-selective chemotherapeutics: Primary screen using the parental adenocarcinoma cell KB-3-1; KB-3-1 viability, CellTiter-Glo ATP luminescence, 72 h; Potency, µM (highest dose often 46.1 µM), hits mostly cytotoxic; 400,000 tested, 1.4% active; further: on the % scale 0 is the no-effect control and ±100 the full control effect; nearly all actives have a fitted effect of over 60% in size
#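 Luminescent ATP read-out (CellTiter-Glo) measures survival of drug-naive KB-3-1 cells after 72 h compound exposure at 37 °C. Titration series was screened from lowest to highest concentration, with DMSO vehicle plates as background controls.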
# HT1080NT lethal – qHTS for induction of synthetic lethality in tumor cells producing 2HG: qHTS for the HT-1080-NT fibrosarcoma cell line; AID 686970, 2013; 360,000 tested, 1.6% active; HT-1080-NT fibrosarcoma viability, CellTiter-Glo ATP luminescence, 48 h; Potency, µM (series often up to 46.1 µM), for the others: top-dose activity, negative = less viability, most hits filed as cytotoxic;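 further: NT is the 2HG producing partner of a matched IDH1 knockdown line; 0% = DMSO-treated cells and -100% = media-only wells without cells; nearly all actives have a fitted effect of over 55% in size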
#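 Read-out is CellTiter-Glo luminescence after 10 minutes at room temperature, following 48 hours' compound treatment of HT-1080-NT cells (750 cells/well, RPMI, 5% FBS, 37 degrees C).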
# * = called active by the depositor; i = inactive; ? = inconclusive; . = not tested or not shown; [ ] = another dose, or the depositor's remark. The call rests on the fitted dose curve; in most records, active means well fitted curve in the direction sought with a large enough effect; inconclusive means small, poorly fitted or top-dose-only effect, or another doubt; inactive means no such curve, though single readings can be large; an effect the other way counts as inactive or inconclusive. Potency means the concentration at half of the fitted maximal effect.
SMILES,MCF10A rerep,HT1080 IDH1KD tx,KB-V1 MDR tox,SW480 rerep,KB-3-1 tox,HT1080NT lethal
Cc1ccc(NC(=O)C2CCN(S(=O)(=O)c3ccc4c(c3)oc(=O)n4C)CC2)cc1,2.3%,1.5%,i,3.5%,i,0.2%
O=C(c1cccnc1)N(Cc1ccccc1)c1ccccc1,-4.7%,?,i,8.2%,i,?
Cc1cc(-c2n[nH]c(=S)n2/N=C/c2ccc(Cl)c([N+](=O)[O-])c2)n[nH]1,?,4.61µM*,i,?,?,6.51µM*
COc1ccc(CNC(=O)c2sc(=O)n(Cc3ccc(-c4ccccc4)cc3)c2C)cc1OC,.,?,9.2µM*,.,?,-11.5%
COc1ccc(NC(=O)Cc2ccsc2)cc1S(=O)(=O)N1CCCCC1,-2.8%,6.3%,20.6µM*,0.4%,i,7.6%
COCCNC(=O)[C@H](CSCc1ccccc1)N1Cc2ccccc2C1=O,-2.0%,0.3%,9.2µM*,-6.9%,i,3.3%
Cc1cc(C)c2nc(C(F)(F)F)nc(N3CCN(C(=O)c4ccco4)CC3)c2c1,?,-0.3%,11.6µM*,-5.3%,i,-9.8%
O=C(CSc1nc(=O)n(CCN2CCOCC2)c2c1CCC2)Nc1ccc(OC(F)(F)F)cc1,?,-14.4%,i,-320.1%,i,?
O=C(NCC1CCCO1)c1coc2nc3ccccc3nc12 (stereo unspecified),20.6µM*,?,?,10.6%,i,?
O=C1/C(=C/c2ccncc2)CCC/C1=C\c1ccncc1,3.66µM*,4.11µM*,?,2.59µM*,7.31µM*,4.61µM*
Cc1nn(C)cc1/C=N\NC(=O)c1ccc(Cn2cc(Cl)cn2)cc1,?,-14.3%,?,-7.7%,i,-10.5%
Cc1cccc(N/N=C(\C(N)=O)C2=NC(C)(C)Cc3ccccc32)c1,11.6µM*,?,23.1µM*,15.9%,16.4µM*,?
N#CC(C#N)=C(Nc1ccc(F)cc1)SCc1cccc(F)c1,23.1µM*,?,?,-31.9%,16.4µM*,?
C/C(=N\NC(=O)c1ccc(N/N=C(\C)c2ccc(O)cc2)cc1)c1ccc(O)cc1,20.6µM*,?,i,8.8%,i,-28.9%
CCOc1ccc(OCC)c(NC(=O)C2COc3ccccc3O2)c1 (stereo unspecified),?,-10.5%,20.6µM*,1.8%,i,1.7%
CCCCCCCN(C(=O)CCl)c1ccccc1C,0.3%,?,i,7.31µM*,i,-10.7%
Cc1cccc(C(=O)NC(C(=O)Nc2ccccc2N2CCOCC2)C(C)C)c1 (stereo unspecified),-2.1%,-10.5%,i,16.0%,i,1.4%
Cc1cc(C)c(S(=O)(=O)N2CCCC(C(=O)N3CCOCC3)C2)c(C)c1 (stereo unspecified),6.7%,2.7%,i,3.3%,i,23.2%
Cc1ccc2oc(C(F)(F)C(F)F)cc(=O)c2c1,0.8%,13.1%,i,-2.0%,?,19.1%
CC(C)[C@@H](C(=O)NCC1CCCO1)N1C(=O)N2CCc3c([nH]c4ccccc34)[C@@]2(C)C1=O (stereo partly specified),-7.2%,5.5%,?,-1.2%,i,12.4%
CN1CCN(S(=O)(=O)c2cccc(C(=O)Nc3cc(C(F)(F)F)ccc3N3CCCCC3)c2)CC1,18.0%,0.0%,?,-8.6%,?,-6.5%
Cn1c(=O)c2nc3ccccc3nc2n(C)c1=O,0.731µM*,-3.7%,i,-55.3%,i,-0.3%
CCC(=O)Oc1c(C(=O)CC)cc2c(C)cc(=O)oc2c1C,22.3%,-6.5%,16.4µM*,16.8%,i,-4.8%
COc1ccc(C(=O)/C=C/c2cn(CC(O)CN3CCOCC3)c3ccccc23)cc1 (stereo unspecified),14.6µM*,?,i,14.6µM*,i,?
O=C1C(Cl)=C(N2CCCC2)C(=O)N1c1ccccc1F,4.0%,-5.3%,i,?,i,4.3%
SMILES,MCF10A rerep,HT1080 IDH1KD tx,KB-V1 MDR tox,SW480 rerep,KB-3-1 tox,HT1080NT lethal
CCOC(=O)C1=CCN(S(=O)(=O)c2ccc(F)cc2)C1c1cccc(Cl)c1 (stereo unspecified),.,-15.2%,8.2µM*,.,?,-10.1%
CCc1cc2c(N=Nc3c(O)[nH]c4ccccc34)ncnc2s1,?,-1.4%,6.51µM*,-9.3%,?,-15.6%
C/C(=N\NC(=O)c1ccc(O)cc1)c1ccc(N2CCOCC2)cc1,3.7%,-11.4%,i,-6.1%,i,0.8%
Cc1nc2c(OCc3cccc(Cl)c3)cccn2c1N(C)Cc1cccs1,.,?,18.4µM*,.,?,?
C#CCN(Cc1ccco1)C(=O)c1ccc(OC2CCN(Cc3ccccn3)CC2)cc1,?,-1.2%,16.4µM*,5.6%,i,-0.5%
CCN(Cc1ccccc1)S(=O)(=O)c1ccc(C(=O)N(CCCN(C)C)c2nc3cc(OC)ccc3s2)cc1,16.4µM*,?,i,?,i,?
CCc1ccc(NC(=O)Cn2c(=O)n(Cc3ccco3)c(=O)c3oc4ccccc4c32)cc1,.,.,i,.,i,.
CCCCn1c(=N)c(S(=O)(=O)c2ccc(Br)cc2)cc2c(=O)n3cccc(C)c3nc21,16.5%,15.4%,i,?,i,8.5%
O=C(C=Cc1cccs1)c1cccs1,?,-3.5%,i,119.0%,i,-7.7%
S=c1[nH]nc(-c2cc(-c3ccccc3)n[nH]2)n1/N=C/c1ccc(Cl)cc1,?,-32.0%,i,-1.6%,i,-26.4%
CC(=O)[C@@H]1[C@@H](C(=O)c2ccc(C)cc2)[C@]2(C(=O)Nc3ccccc32)[C@H]2C=Cc3cc(F)ccc3N12,16.4µM*,?,?,?,?,?
COc1ccccc1C(=O)Nc1ccc(C(=O)c2ccccc2)cc1,0.0%,-12.5%,i,7.2%,i,4.6%
O=C(Cc1cn2ccsc2n1)Nc1ccccn1,-1.8%,5.3%,i,-5.4%[9.22 µM],i,0.4%
Cc1cccc(OCC(=O)N/N=C/c2ccc3c(c2)OCO3)c1,-47.5%,-1.2%,i,4.4%,i,1.1%
